Compound activity (PubChem BioAssay)
Sampled rows, rich in hits. Any-hit rate of the full collection: about 1.2%.
ERK EGF inh: qHTS Assay for Inhibitors of the ERK Signaling Pathway using a Homogeneous Screening Assay; Stimulation with EGF. HEK293-V1b, EGF-stimulated phospho-ERK AlphaScreen. Potency, µM (doses to about 11.5 µM), for the others: at the top dose activity change, negative = inhibition, usual class: inhibitors. 0.41% of 130,000 active;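 also: potency is read from the fitted curve at half-maximal effect; plate controls were stimulated vehicle wells for no effect and unstimulated vehicle basal for full effect; nearly all actives have a fitted effect of over 55% in size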
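After overnight plating in 1% FBS, HEK293-V1b cells received test compound for half an hour, then a 5 min pulse of EGF (25 nM); ERK phosphorylation in lysates was read by bead-based AlphaScreen.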
HttQ103 aggreg: qHTS Multiplex Assay to Identify Dual Action Probes in a Cell Model of Huntington: Aggregate Formation (GFP). PC12 HttQ103-GFP aggregates, Acumen cytometry, 40 h. Potency, µM (series often up to 46.1 µM), without a hit: top-dose activity change, negative = inhibition, hits mostly inhibitors. 1.1% of 220,000 active; also: potency is read from the fitted curve at half-maximal effect; % is scaled to controls: 0 for no effect and ±100 for the full control effect; nearly all actives have a fitted effect of over 60% in size
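Aggregates are detected as GFP objects 1–25 µm with signal 6 STDEV over background in lysates of induced PC12 cells. These carry Huntingtin exon 1 with 103 glutamines fused to GFP under an ecdysone promoter; compounds titrated.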
GLA spleen mod: qHTS Assay for Inhibitors and Activators of Human alpha-Galactosidase From Spleen Homogenate | Alpha-galactosidase A (Homo sapiens), P06280 | human spleen homogenate, 4MU-alpha-Gal fluorescence, 40 min | Potency, µM (top dose mostly 80 µM), for inactives: at the top dose activity change, negative = inhibition, usual class: inhibitors | 0.008% of 240,000 active | AID 2107, 2009;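 also: potency is read from the fitted curve at half-maximal effect; 0% = enzyme with vehicle and -100% = no enzyme basal signal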
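qHTS titration in buffer at pH 5.0. Alpha-galactosidase activity in spleen homogenate was measured via 4-methylumbelliferone release from 1 mM fluorogenic substrate after 40 min at 37C and a pH 10 stop. AC50 came from Hill fits of control-normalized data.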
GLA inh pH 4.5: qHTS Assay for Inhibitors of Human alpha-Galactosidase at pH 4.5; Alpha-galactosidase A (Homo sapiens), P06280; purified enzyme, 4-MU-alpha-Gal fluorescence, pH 4.5; activity change, negative = inhibition, % at 105 µM; 230,000 tested, under 10 active; AID 1467, 2008;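 also: 0% = full activity with enzyme and -100% = basal without enzyme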
Target sequence (P06280 whole entry, looked up): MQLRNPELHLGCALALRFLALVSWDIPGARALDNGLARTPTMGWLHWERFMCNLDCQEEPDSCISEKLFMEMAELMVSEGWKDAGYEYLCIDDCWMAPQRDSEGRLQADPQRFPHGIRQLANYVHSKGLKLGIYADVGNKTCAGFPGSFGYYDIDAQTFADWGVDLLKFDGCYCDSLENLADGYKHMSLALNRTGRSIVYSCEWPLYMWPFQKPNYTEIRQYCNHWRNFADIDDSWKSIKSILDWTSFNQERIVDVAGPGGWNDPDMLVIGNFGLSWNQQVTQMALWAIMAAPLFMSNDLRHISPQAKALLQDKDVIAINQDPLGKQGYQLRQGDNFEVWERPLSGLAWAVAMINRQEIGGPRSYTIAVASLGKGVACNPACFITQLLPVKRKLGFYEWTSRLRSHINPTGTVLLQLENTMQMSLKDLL
HTT cytoprotect: qHTS Multiplex Assay to Identify Dual Action Probes in a Cell Model of Huntington: Cytoprotection (ATP); PC12 HTT-Q103 induced, cytoprotection, ATP luminescence, 40 h; Potency, µM (titrated, usually from 56.4 µM), for the others: cytoprotection (ATP increase), most hits filed as activators; 0.14% of 230,000 active; AID 1471, 2008; also: potency is read from the fitted curve at half-maximal effect; % of control where 0% means no effect; nearly all actives have a fitted effect of over 45% in size
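Rat PC12, Q103 Htt exon1-GFP fusion, ecdysone promoter; tebufenozide inducer 100 nM final; compound titration; qHTS, 1500 cells/well; ATPlite luminescent read.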
* hit, by the source's call; u = inconclusive; x = no result shown; [ ] = remark or other dose. Calls follow the shape of the dose curve; as a rule, active = well fitted curve in the direction sought with a large enough effect; inconclusive = small, poorly fitted or top-dose-only effect, or another doubt; inactive = no such curve, though single readings can be large; an effect the other way counts as inactive or inconclusive.

SMILES	ERK EGF inh	HttQ103 aggreg	GLA spleen mod	GLA inh pH 4.5	HTT cytoprotect
CCCCC/C=C\C[C@@H](O)/C=C/C=C\CCC(=O)O	-4.8%	x	-1.9%	-8.7	-30.9%
CCN(CC)c1ccc(/C=N/N2CCN(Cc3ccccc3Cl)CC2)c(O)c1	15.8µM*	-6.6%[9.22 µM]	0.6%	-4.9	-1.7%[10 µM]
Cc1sc2ncnc(NCCN3CCOCC3)c2c1C	x	11.2µM*	-2.3%	3.3	-4.4%
CCN1C(c2ccccc2)=C(c2ccccc2)S/C1=C/C=C1\SC(=S)N(C)C1=O	3.16µM*	-24.4%	-1.4%	3.3	24.8%[1.9 µM]
CCN1C(=O)[C@H]2[C@H]3[C@H](O)[C@H](O)C/C(=N/OC)[C@@H]3CC[C@@H]2C1=O	x	x	8.7%[17.5 µM]	x	-5.0%[10 µM]
O=C1c2cccc3cccc(c23)N1Cc1ccc(F)cc1	-3.3%	19.5%	6.4%	-1.9	3.5%[10 µM]
CN(Cc1ccccc1)C1=CC(=[N+]2CCCC2)CC(C)(C)C1	-16.6%[57.5 µM]	-36.2%[9.22 µM]	-15.5%	7.8	-52.6%[10 µM]
Oc1ccc2ccccc2c1N=Nc1ccccc1F	14.1µM*	3.8%[9.22 µM]	1.1%	-7.1	3.9%[10 µM]
CCCCCCC#CC1C=CC(OC(=O)OCC)C(COC(=O)OCC)O1 (centres undefined)	x	x	14.3%[17.5 µM]	x	2µM*
CCOc1ccc(Nc2nc(NCC3CCCO3)c3ccccc3n2)cc1 (centres undefined)	u	14.1µM*	u	-9.4	-35.2%
O=Cc1ccc(OC2C=CC(C#Cc3ccccc3)OC2CO)cc1 (centres undefined)	x	x	4.1%[17.5 µM]	x	-121.3%[10 µM]
CCOC(=O)c1c(NC(=O)Cn2nnc(-c3ccc(Cl)cc3)n2)sc(C)c1C	x	-2.8%	5.4%	-8.7	-16.2%
CCN1CCN(Cc2ccc(NC(=O)c3ccc(C)c(NC(=O)c4nccn4C)c3)cc2C(F)(F)F)CC1	-16.8%[57.5 µM]	-15.7%[9.22 µM]	1.5%	0.9	-12.2%[10 µM]
COc1ccc(C(=O)/C(C#N)=N/Nc2ccc([N+](=O)[O-])cc2)cc1	u	1.26µM*	8.0%	-11.3	-161.8%
C=CCn1c2ccccc2c2nnc(SCC(=O)NC(C(=O)OC)C(C)C)nc21 (centres undefined)	x	3.2%	39.8µM*	4.4	-16.7%
Cc1c2c(c(O)c3c(O)cccc13)C(=O)O[C@H]2C1C(N(C)C)C(O)=C(C(N)=O)C(=O)[C@H]1O (some centres undefined)	x	x	-8.9%	x	x
COc1ccc(N2C(=O)[C@@H]3[C@H](C2=O)[C@H](C(C)=O)N2c4ccccc4C=C[C@@H]32)cc1	8.7%[57.5 µM]	-12.2%[9.22 µM]	-1.5%	-0.8	-18.5%[10 µM]
O=C(/C(=C\c1ccccc1)c1nc2ccccc2[nH]1)c1ccc(Cl)cc1	-11.4%	u	2.6%	-0.9	-54.4%[10 µM]
CCCOc1ccc(/C=N/Nc2ccccc2[N+](=O)[O-])c(OCCC)c1	11.2µM*	2.7%	-3.8%	-1.9	-8.0%[10 µM]
COC(=O)CCC[N+](C)(C)C	x	-1.5%	x	x	-19.1%
CC/C(=N\NC(=O)C(N)=O)c1ccccc1O	4.8%	10µM*	-9.7%	-2.9	x
c1csc(Cc2nn3c(-c4ccncc4)nnc3s2)c1	x	10µM*	2.7%	4.6	-17.3%
CC(C)[C@H](NC(=O)[C@@H]1CSSC[C@H](NC(=O)[C@H](CC(=O)O)NC(=O)[C@H](C)NC(=O)[C@@H](NC(=O)CNC(=O)[C@H](C)N)[C@@H](C)O)C(=O)N[C@@H](Cc2ccccc2)C(=O)N[C@@H](Cc2c[nH]c3ccccc23)C(=O)N[C@@H](CCCCN)C(=O)N[C@@H](Cc2ccc(O)cc2)C(=O)N1)C(=O)O	x	x	-1.2%	x	x
COc1ccc(N2C(=O)NC3CC2(C)Oc2ccc(Cl)cc23)cc1OC (centres undefined)	x	4.8%	5.4%	-2.1	8.9%
Cc1cccc(-c2nc(CSCC(=O)N3CCN(Cc4ccc5c(c4)OCO5)CC3)c(C)o2)c1	x	10µM*	-6.5%	-4.3	-0.5%[10 µM]
SMILES	ERK EGF inh	HttQ103 aggreg	GLA spleen mod	GLA inh pH 4.5	HTT cytoprotect
COc1cc2ncnc(NCc3ccccc3)c2cc1OC	x	u	6.6%	2.9	7.8%[10 µM]
CC(=O)Nc1ccc(S(=O)(=O)N2CCN(c3cc4c(cc3[N+](=O)[O-])n(C)c(=O)n4C)CC2)cc1	x	-22.8%	2.9%	10.0	-17.2%
O=C(CNC(=O)c1ccccc1O)N/N=C/c1cc(Br)ccc1OC(=O)/C=C/c1ccco1	11.4%	2.51µM*	-2.9%	-9.8	-171.7%
CC(O)C(=O)O (centres undefined)	x	4.8%	1.0%	x	-29.6%
CCCCCCCCCCCCCCCCCC(=O)OC[C@@H](O)[C@H]1OC[C@H](O)[C@H]1O	x	6.4%	x	x	36.1%
CN(Cc1ccccc1)c1ncnc2ccc(Br)cc12	x	0.355µM*	-0.3%	-5.8	-47.6%
COc1ccc(C2/C=C\CN(CC(C)C)C(Cc3ccccc3)C(=O)N2Cc2ccc(F)cc2)cc1 (centres undefined)	x	x	15.3%	x	x
O=C(CN1CCOCC1)Nc1nc2ccc(F)cc2s1	x	16.1%[9.22 µM]	2.6%	-4.7	-11.0%
C=CCn1c(NCCc2ccccc2)nc2c1c(=O)n(C)c(=O)n2C	x	11.2µM*	0.3%	-0.9	11.0%[10 µM]
C/C(CCC12CC3CC(CC(C3)C1)C2)=N\NC(N)=S	x	-15.0%[9.22 µM]	2.5%	7.1	2.82µM*
O=C(Cc1ccc(Cl)cc1)c1c[nH]c(C(=O)NCc2cccnc2)c1	-1.3%	17.8µM*	-1.5%	2.2	-17.2%[10 µM]
Brc1ccc2ncnc(NCc3ccco3)c2c1	x	8.91µM*	-4.6%	2.9	-10.7%
O=C(O)c1ccc(C2CCCCC2)cn1	x	3.16µM*	u	2.6	-43.2%
Cc1ccc(NC(=S)NCCSc2ccc(Cl)cc2)cc1	-2.7%	u	-2.6%	-5.8	-181.0%
O=C(NCCCc1ccccc1)c1ccccc1O	x	10µM*	-29.7%	-3.7	-12.4%[10 µM]
CC(C)(C)c1ccc(OCCOc2ccc(C(C)(C)C)cc2NC=O)c(NC=O)c1	31.6µM*	-14.0%[9.22 µM]	-1.3%	-11.6	0.4%[10 µM]
Cc1c(C(=O)NCc2ccc3c(c2)OCO3)sc2nc(-c3ccc(F)cc3)cn12	x	0.891µM*	-4.5%	7.3	11.1%
COc1ccc(C2/C=C\CN(C(=O)C3CCCC3)C(C)C(=O)N2Cc2ccc(F)cc2)cc1 (centres undefined)	x	x	-4.6%	x	x
COc1ccc(C2C(C(=O)c3ccccc3)N3c4ccccc4C=CC3C2[N+](=O)[O-])cc1 (centres undefined)	u	17.8µM*	1.5%	0.4	-70.4%
CC(NC(=O)OCc1ccccc1)C(=O)Oc1cc2oc(=O)cc(-c3ccccc3)c2cc1Cl (centres undefined)	-5.8%	8.91µM*	-0.8%	-7.0	-1.7%[10 µM]
O=C(c1cccc(Cl)c1)N1CCN(c2ccccn2)CC1	x	3.5%	-0.1%	1.9	5.4%
